According to PubChem BioAssay (Tox21):
Inconclusive results are not listed. Calls of active or inactive are those of the source. Unless noted, calls come from the whole dose curve; as a rule, active = well fitted curve in the direction sought with a large enough effect in the repeat runs; inconclusive = weak or mixed curves; inactive = no such curve, though single readings can be large; an effect the other way counts as inactive or inconclusive.

How the values were obtained:
[1] = A CellTox Green Cytotoxicity Assay to monitor cytotoxicity in HEK293 cells - 32 hour (AID 1224881); note: nearly all actives have a fitted effect of over 40% in size
Procedure, shortened: (§1)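 Cytotoxicity was tracked continuously in HEK293 cells by a DNA-binding dye excluded from viable cells. Compounds were transferred in DMSO 5 h after seeding; fluorescence was recorded at intervals up to 40 h.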

[2] = A CellTox Green Cytotoxicity Assay to monitor cytotoxicity in HepG2 cells - 0 hour (AID 1224882); note: nearly all actives have a fitted effect of over 35% in size
Procedure, shortened: (§2)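 Real-time, homogeneous cytotoxicity readout: dead-cell DNA staining by CellTox Green in HepG2 monolayers, fluorescence measured at timed intervals up to 40 h of continuous compound exposure.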

[3] = A CellTox Green Cytotoxicity Assay to monitor cytotoxicity in HepG2 cells - 32 hour (AID 1224883); note: nearly all actives have a fitted effect of over 50% in size
Procedure, shortened: as §2

[4] = A CellTox Green Cytotoxicity Assay to monitor cytotoxicity in HEK293 cells - 8 hour (AID 1224884); note: nearly all actives have a fitted effect of over 35% in size
Procedure, shortened: as §1

[5] = qHTS RealTime-Glo MT Cell Viability Assay in HepG2 cells - 16 hour (AID 1224885); note: nearly all actives have a fitted effect of over 50% in size
Procedure, shortened: (§3)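 Compound treatment began 5 h after plating HepG2 cells (600/well) with NanoLuc luciferase and prosubstrate. Plates stayed at 37 C for 40 h; luminescence was captured at six time points, 0 h through 40 h.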

[6] = qHTS RealTime-Glo MT Cell Viability Assay in HEK293 cells - 24 hour (AID 1224886); note: top concentration of the series differs between compounds; nearly all actives have a fitted effect of over 50% in size
Procedure, shortened: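 Quantitative high-throughput screen of the Tox21 10K library in HEK293: cells and RealTime-Glo reagents plated together, compound added at 5 h, luminescence monitored through 40 h at 37 C.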

[7] = qHTS RealTime-Glo MT Cell Viability Assay in HEK293 cells - 8 hour (AID 1224887); note: top concentration of the series differs between compounds; nearly all actives have a fitted effect of over 50% in size
Procedure, shortened: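 Nonlytic bioluminescent viability monitoring. HEK293 at 600 cells/well with reagent; 5 h settle; compound transfer by pintool; plates held at 37 C and read at set time points.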

[8] = A CellTox Green Cytotoxicity Assay to monitor cytotoxicity in HEK293 cells - 16 hour (AID 1224888); note: nearly all actives have a fitted effect of over 35% in size
Procedure, shortened: as §1

[9] = A CellTox Green Cytotoxicity Assay to monitor cytotoxicity in HepG2 cells - 8 hour (AID 1224890); note: nearly all actives have a fitted effect of over 45% in size
Procedure, shortened: as §2

[10] = qHTS assay to identify small molecule antagonists of the estrogen receptor alpha (ER-alpha) signaling pathway using the BG1 cell line in the presence of 0.1 nM 17-beta-estradiol - cell viability counter screen (AID 1259241); note: nearly all actives have a fitted effect of over 40% in size
Procedure, shortened: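 CellTiter-Fluor read (30 min, 37C) on ER-alpha/ERE-luc VM7Luc4E2 cells; 22 hr compound treatment; agonist 0.1 nM E2 final; same-well multiplex.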

[11] = qHTS assay to identify small molecule antagonists of the androgen receptor (AR) signaling pathway using the MDA cell line in the presence of 0.5 nM R1881 - cell viability counter screen (AID 1259242); note: nearly all actives have a fitted effect of over 45% in size
Procedure, shortened: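 Cytotoxicity toward MDA-kb2 cells is measured by CellTiter-Fluor live-cell protease fluorescence after 16 hr compound exposure at 37C in the presence of 0.5 nM R1881 stimulator.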

[12] = target: Estrogen receptor (Homo sapiens) (UniProt P03372); test: qHTS assay to identify small molecule antagonists of the estrogen receptor alpha (ER-alpha) signaling pathway using the BG1 cell line in the presence of 0.1 nM 17-beta-estradiol (AID 1259244); note: nearly all actives have a fitted effect of over 50% in size
Procedure, shortened: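 After 5 days in hormone-depleted medium (charcoal-stripped serum, no phenol red), VM7Luc4E2 cells were seeded, incubated 24 h, then co-treated with compound and 0.1 nM (final) estradiol for 22 h before luminescence detection.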

[13] = qHTS assay to identify small molecule phospholipidosis (PLD) inducers (AID 1259344; active = well fitted curve in the direction sought with a large enough effect; an effect the other way counts as inactive or inconclusive)
Procedure, shortened: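 Phospholipidosis is scored by imaging LipidTOX-stained pits in HepG2 cells exposed to compound for 24 h at 37 C; pit counts and integrated intensities per well and per cell serve as outputs.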

[14] = qHTS assay to identify small molecule HDAC inhibitors (AID 1259364); note: top concentration of the series differs between compounds; nearly all actives have a fitted effect of over 45% in size
Procedure, shortened: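 Homogeneous cell-based luminescent assay of endogenous class I/II HDAC activity; HCT-116 cells, 2 h compound exposure, 30 min HDAC-Glo development at RT.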

[15] = qHTS assay to identify small molecule agonists of the sonic hedgehog signaling (Shh) pathway - cell viability counter screen (AID 1259366); note: nearly all actives have a fitted effect of over 50% in size; note: potency is the fitted concentration of half-maximal effect
Procedure, shortened: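 Fluorescence from CellTiter-Fluor reports live cells in this counter screen. NIH/3T3-derived Gli1-Luc reporter cells receive test compounds for 24hr at 37C; reagent goes in at 23hr.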

[16] = qHTS assay to identify small molecule antagonists of the sonic hedgehog signaling (Shh) pathway - cell viability counter screen (AID 1259367); note: nearly all actives have a fitted effect of over 55% in size; note: potency is the fitted concentration of half-maximal effect
Procedure, shortened: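 Cells: 3T3 Gli1-Luc, 2,000/well, 4 hr pre-incubation. Compounds in DMSO, then conditioned medium. Incubation 24 hr, 37C, 5% CO2. CellTiter-Fluor at 23 hr, 1 hr, fluorescence.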

[17] = qHTS assay to identify small molecule agonists of the sonic hedgehog signaling (Shh) pathway (AID 1259368; calls by dose curve;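 note: NIH/3T3-derived 3T3Gli1-Luc cells carrying a stable Gli1-driven firefly luciferase reporter; series mostly up to about 92 µM; nearly all actives have a fitted effect of over 15% in size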)
Procedure, shortened: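 Steps: seed 3T3 Gli1-Luc cells, incubate 4 hr at 37 C, pin-transfer compounds in DMSO alongside a positive control, incubate 24 hr, add luciferase detection reagent, wait 30 min at room temperature, read luminescence.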

[18] = qHTS RealTime-Glo MT Cell Viability Assay in HepG2 cells - 0 hour (AID 1224889); note: nearly all actives have a fitted effect of over 50% in size
Procedure, shortened: as §3

[19] = qHTS assay to identify small molecule HDAC inhibitors - cell viability counter screen (AID 1259365)
Procedure, shortened: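 To flag cytotoxic hits, 1,500 wild-type HCT-116 cells per well, plated the day before, receive test compounds for 2hr at 37 C before CellTiter-Glo reagent and a luminescence read.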

[20] = target: Androgen receptor (Homo sapiens) (UniProt P10275); test: qHTS assay to identify small molecule antagonists of the androgen receptor (AR) signaling pathway using the MDA cell line in the presence of 0.5 nM R1881 (AID 1259243); note: nearly all actives have a fitted effect of over 50% in size
Procedure, shortened: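 Steps: seed MDA-kb2 cells, incubate 5 hr at 37C; pin-transfer compounds in DMSO; add R1881 to 0.5 nM final; incubate 16 hr; add ONE-Glo, wait 30 min at room temperature; read luminescence.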
% is set by controls: 0 for no effect and ±100 for the full control effect.

Chain of Estrogen receptor (Homo sapiens) (P03372 whole entry, looked up): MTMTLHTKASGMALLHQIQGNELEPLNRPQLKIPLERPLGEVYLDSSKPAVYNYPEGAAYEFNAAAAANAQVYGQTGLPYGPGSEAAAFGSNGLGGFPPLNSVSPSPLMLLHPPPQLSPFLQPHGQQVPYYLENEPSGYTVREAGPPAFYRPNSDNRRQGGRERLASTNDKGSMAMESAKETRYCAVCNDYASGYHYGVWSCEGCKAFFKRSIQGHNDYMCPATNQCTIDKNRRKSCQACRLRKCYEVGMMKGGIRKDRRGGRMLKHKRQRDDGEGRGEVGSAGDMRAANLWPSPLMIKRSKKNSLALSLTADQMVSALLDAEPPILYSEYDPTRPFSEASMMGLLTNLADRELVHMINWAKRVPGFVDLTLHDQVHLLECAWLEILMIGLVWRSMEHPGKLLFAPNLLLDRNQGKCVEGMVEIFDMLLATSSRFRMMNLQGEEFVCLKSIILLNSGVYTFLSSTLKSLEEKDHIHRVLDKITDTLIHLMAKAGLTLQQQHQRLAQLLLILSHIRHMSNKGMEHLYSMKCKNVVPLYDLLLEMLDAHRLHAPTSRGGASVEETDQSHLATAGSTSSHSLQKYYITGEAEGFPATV
Chain of Androgen receptor (Homo sapiens) (P10275 whole entry, looked up): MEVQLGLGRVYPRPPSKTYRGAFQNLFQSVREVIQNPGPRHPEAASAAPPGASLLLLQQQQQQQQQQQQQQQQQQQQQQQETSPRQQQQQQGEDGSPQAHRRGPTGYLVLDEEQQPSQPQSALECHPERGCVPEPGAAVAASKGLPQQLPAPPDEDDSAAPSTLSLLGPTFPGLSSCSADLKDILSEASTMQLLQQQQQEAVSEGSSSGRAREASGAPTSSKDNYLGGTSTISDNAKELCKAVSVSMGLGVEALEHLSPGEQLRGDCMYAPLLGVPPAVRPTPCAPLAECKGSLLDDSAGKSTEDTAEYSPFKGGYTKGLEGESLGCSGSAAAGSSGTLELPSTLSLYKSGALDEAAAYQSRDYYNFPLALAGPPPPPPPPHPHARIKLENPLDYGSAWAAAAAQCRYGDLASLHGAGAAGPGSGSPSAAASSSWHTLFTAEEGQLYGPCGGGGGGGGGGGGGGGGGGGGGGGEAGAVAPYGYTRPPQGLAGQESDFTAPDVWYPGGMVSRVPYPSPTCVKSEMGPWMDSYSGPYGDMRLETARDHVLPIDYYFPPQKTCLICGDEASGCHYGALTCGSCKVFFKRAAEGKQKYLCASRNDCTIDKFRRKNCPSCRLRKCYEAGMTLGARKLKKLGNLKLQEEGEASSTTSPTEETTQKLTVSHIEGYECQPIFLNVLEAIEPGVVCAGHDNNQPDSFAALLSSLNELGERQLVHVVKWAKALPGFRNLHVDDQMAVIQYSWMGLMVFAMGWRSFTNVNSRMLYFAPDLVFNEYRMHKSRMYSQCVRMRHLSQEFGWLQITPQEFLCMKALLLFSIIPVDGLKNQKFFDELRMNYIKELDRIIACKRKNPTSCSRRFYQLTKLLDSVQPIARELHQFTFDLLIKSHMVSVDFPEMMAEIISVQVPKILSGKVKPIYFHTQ

CNC(=O)CN(CCN(CCN(CC(=O)[O-])CC(=O)NC)CC(=O)[O-])CC(=O)[O-].O.[Gd+3]
inactive: Potency [1] | Potency [2] | Potency [3] | Potency [4] | Potency [5] | Potency [6] | Potency [7] | Potency [8] | Potency [9] | Potency [10] | Potency [11] | Potency [12] | Potency [13] | Potency [14] | Potency [15] | Potency [16] | outcome [17]

Cc1[nH]c(C)c(Cl)c(=O)c1Cl
inactive: cytotoxicity increase [1] -3.98% [at 15.8 µM] | cytotoxicity [2] -3.1% [at 15.8 µM] | cytotoxicity increase [3] -7.2% [at 15.8 µM] | cytotoxicity increase [4] -1.54% [at 15.8 µM] | activity change, negative = cytotoxic [5] 0.907% [at 15.8 µM] | activity change, negative = cytotoxicity [6] -19.4% [at 15.8 µM] | activity change, negative = cytotoxicity [7] -23.4% [at 15.8 µM] | activity change [8] -2.28% [at 15.8 µM, active compounds read high] | cytotoxicity increase [9] -4.87% [at 15.8 µM] | viability change, negative = cytotoxic [11] 1.2% [at 19 µM] | Potency [12] | Potency [13] | activity change, negative = inhibition [14] 7.15% [at 19 µM] | viability change, negative = cytotoxic [15] 6.9% [at 19 µM] | viability change, negative = cytotoxic [16] 1.87% [at 19 µM] | activity change [17] -0.115% [at 18.9 µM]

NCC(=O)O
inactive: cytotoxicity increase [1] 1.64% [at 15.8 µM] | cytotoxicity [2] 6.15% [at 15.8 µM] | cytotoxicity increase [3] 1.6% [at 15.8 µM] | cytotoxicity increase [4] 12.2% [at 15.8 µM] | activity change, negative = cytotoxic [5] 8.2% [at 15.8 µM] | activity change, negative = cytotoxicity [6] 3.07% [at 15.8 µM] | activity change, negative = cytotoxicity [7] 10.2% [at 15.8 µM] | activity change [8] -1.23% [at 15.8 µM, active compounds read high] | activity change, negative = cytotoxicity [18] 5.3% [at 15.8 µM] | cytotoxicity increase [9] 1.21% [at 15.8 µM] | viability change, negative = cytotoxic [11] -5.8% [at 19 µM] | Potency [12] | Potency [13] | activity change, negative = inhibition [14] -0.526% [at 19 µM] | activity change, negative = cytotoxicity [19] 4.81% [at 19 µM] | viability change, negative = cytotoxic [16] 1.33% [at 19 µM]

COC(C)(C)CCO
inactive: Potency [1] | Potency [2] | Potency [3] | Potency [4] | Potency [5] | Potency [6] | Potency [7] | Potency [8] | Potency [18] | Potency [9] | Potency [11] | Potency [14] | Potency [19] | Potency [15] | Potency [16] | outcome [17]

Cc1cc(N)c2cc(NC(=O)Nc3ccc4nc(C)cc(N)c4c3)ccc2n1
inactive: Potency [1] | Potency [2] | Potency [3] | Potency [4] | Potency [5] | Potency [6] | Potency [7] | Potency [18] | Potency [9] | Potency [10] | Potency [11] | Potency [20] | Potency [14] | Potency [19] | outcome [17]

CCCCC1=NC2(CCCC2)C(=O)N1Cc1ccc(-c2ccccc2-c2nn[nH]n2)cc1
inactive: Potency [1] | Potency [2] | Potency [3] | Potency [4] | Potency [5] | Potency [6] | Potency [7] | Potency [8] | Potency [18] | Potency [9] | Potency [11] | Potency [12] | Potency [14] | Potency [19] | outcome [17]
active: Potency [15] 4.22 µM | Potency [16] 6.68 µM

CCCCCCc1ccc(-c2ccc(C#N)cc2)cc1
inactive: Potency [1] | Potency [2] | Potency [3] | Potency [4] | Potency [5] | Potency [6] | Potency [7] | Potency [8] | Potency [9] | Potency [10] | Potency [11] | Potency [14] | Potency [19] | Potency [15] | Potency [16] | outcome [17]
